The list is not random: actives were taken first. Their share in the collection is about 1.8%.
RGS4 inhibitor: inhibitors of human regulator of G protein signaling 4; 390,000 tested, 0.039% active; Transcreener GDP fluorescence polarization, RGS4-accelerated GTP hydrolysis; Potency, µM (series often up to 114 µM), without a hit: at the top dose activity change, negative = inhibition, hits mostly inhibitors; further: on the % scale 0 is the no-effect control and ±100 the full control effect; nearly all actives have a fitted effect of over 75% in size
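MLSMR compounds (23 nl, pin-transferred) preincubated 10 min at room temperature with a 500nM (2x) first reagent, then RGS4 at 900nM (2x) plus Transcreener GDP mix added; fluorescence polarization (620/688 nm) read before and after 90 min at 30 °C.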
GLP1R ag: activates the human GLP-1 receptor. HEK293 GLP-1R CRE-luciferase, luminescence, 4-6 h; cells express a hypersensitive GLP-1R form. 380,000 tested, 0.007% active. P43220. Potency, µM (titrated, usually from 45.6 µM), without a hit: at the top dose activation, most hits filed as activators; further: % of control where 0% means no effect
Target sequence (P43220 whole entry, looked up): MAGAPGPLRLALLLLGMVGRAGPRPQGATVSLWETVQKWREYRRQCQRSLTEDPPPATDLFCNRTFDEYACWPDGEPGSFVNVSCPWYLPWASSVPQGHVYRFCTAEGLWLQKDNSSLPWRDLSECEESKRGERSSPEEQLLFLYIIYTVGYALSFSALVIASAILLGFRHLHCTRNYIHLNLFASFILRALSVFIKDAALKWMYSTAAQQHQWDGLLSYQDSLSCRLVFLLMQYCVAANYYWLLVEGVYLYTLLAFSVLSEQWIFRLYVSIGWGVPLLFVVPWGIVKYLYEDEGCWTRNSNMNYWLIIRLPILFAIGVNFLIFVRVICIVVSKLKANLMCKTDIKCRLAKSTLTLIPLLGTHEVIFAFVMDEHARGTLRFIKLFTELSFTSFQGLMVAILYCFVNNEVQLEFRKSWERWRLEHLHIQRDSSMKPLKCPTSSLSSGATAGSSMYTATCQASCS
KAT2A inh: inhibitors of human GCN5L2 histone acetyltransferase. Q92830. GCN5L2 HAT assay, ThioGlo1 CoA-SH fluorescence. Potency, µM (top dose mostly 58.9 µM), inactives show at the highest dose activity change, negative = inhibition, actives largely listed as inhibitors. 390,000 tested, 0.21% active. AID 504327; further: on the % scale 0 is the no-effect control and ±100 the full control effect
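qHTS, 1536-well. 20nM enzyme, pH 7.5 HEPES/EDTA/Tween-20 buffer; 15 min compound preinc., RT. Start: 75uM H3(1-25), 70uM AcCoA, 50uM ThioGlo1. Read Ex340/Em540 at t=0 (autofluorescence flag) and t=20 min.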
GLP1R inv ag: acts as inverse agonist at human GLP-1 receptor. P43220. HEK293 GLP-1R CRE-luciferase, luminescence, 24 h; GLP-1R form is constitutively active. Potency, µM (highest dose often 38.3 µM), inactives show at the highest dose activity change, negative = inhibition, hits mostly inhibitors. 410,000 tested, 1.6% active; further: on the % scale 0 is the no-effect control and ±100 the full control effect; nearly all actives have a fitted effect of over 55% in size
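Inverse agonism was detected as reduced cAMP-driven luciferase luminescence after 24 h compound treatment. The cells were HEK293 clones expressing constitutively active human GLP-1R with the reporter. Reporter-only and GPR119 cell lines served as counterscreen controls.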
HEK293 tox: cytotoxicity in counter-screen for GLP-1R inverse agonists; HEK293 cAMP-luciferase reporter cells, luminescence, 24 h; Potency, µM (doses to about 38.3 µM), for the others: at the highest dose activity change, negative = inhibition, usual class: inhibitors; 410,000 tested, 0.13% active;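 further: loss of luciferase light is scored as toxicity; on the % scale 0 is the no-effect control and ±100 the full control effect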
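Compound-treated cells are incubated 24 hr at 37 deg C under 5% CO2 after a 12 hour attachment period, then luciferase detection reagent is added and luminescence is measured following 12 min at room temperature; lowered signal indicates toxicity.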
PTHR1 agonist: activates the human parathyroid hormone receptor PTHR1; HEK293 GP2 PTHR1 cells, GloSensor cAMP luminescence, 1 h; Potency, µM (doses to about 115 µM), for inactives: top-dose activation, usual class: activators; 410,000 tested, 0.075% active; further: nearly all actives have a fitted effect of over 55% in size
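HEK-293-derived GP2 cells expressing PTHR1 and a GloSensor cAMP reporter, 3,000/well, plated overnight, given luciferin plus IBMX (each 0.5 mM as added) for 1 h at 37 °C, then compound for 1 h at 37 °C. Luminescence was read after 15 min at room temperature.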
Numbers without * were called inactive. The call rests on the fitted dose curve; in most records, active means well fitted curve in the direction sought with a large enough effect; inconclusive means small, poorly fitted or top-dose-only effect, or another doubt; inactive means no such curve, though single readings can be large; an effect the other way counts as inactive or inconclusive. Potency means the concentration at half of the fitted maximal effect.

`COc1ccc(CCN2C(=O)N(c3ccc(C)cc3)C(=O)C2CC(=O)Nc2ccc(F)cc2)cc1` (stereo not given) gave RGS4 inhibitor -2%, GLP1R ag -2%, KAT2A inh -14%, GLP1R inv ag 7.9µM*, HEK293 tox -18% and PTHR1 agonist -43%.
`CCOC(=O)N1CCC(NC(=O)c2ccc3c(c2)N=C(C)c2c(C)ccc(C)c2S3)CC1` gave RGS4 inhibitor -8%, GLP1R ag 11%, KAT2A inh -12%, GLP1R inv ag inconclusive, HEK293 tox inconclusive and PTHR1 agonist -9%.
For CCC(Sc1nnc(-c2ccc(C)c(Cl)c2)n1CC)C(=O)Nc1nccs1 (stereo not given) the results were RGS4 inhibitor 21%, GLP1R ag 7%, KAT2A inh -4%, GLP1R inv ag 6.3µM*, HEK293 tox 0% and PTHR1 agonist -41%.
COc1ccc(CN2CCN(Cc3ccc(C)cc3)CC2)c(OC)c1 was read as RGS4 inhibitor -14%, GLP1R ag 1%, KAT2A inh 17%, GLP1R inv ag inconclusive, HEK293 tox 10% and PTHR1 agonist inactive.
`CCN(c1ccccc1)S(=O)(=O)c1ccc(N2CCN(c3ccc(O)cc3)CC2)nc1` gave RGS4 inhibitor -52%, GLP1R ag 4%, KAT2A inh inconclusive, GLP1R inv ag 4.5µM*, HEK293 tox -26% and PTHR1 agonist -43%.
`CN(CCC1CCCCO1)C(=O)CCc1nnc(C2CCCCC2)o1` (stereo not given) gave RGS4 inhibitor 14%, GLP1R ag -2%, KAT2A inh inconclusive, GLP1R inv ag 10%, HEK293 tox 3% and PTHR1 agonist inactive.
O=C(NNc1ccc(Cl)cc1)C1CCC1 was read as RGS4 inhibitor -26%, GLP1R ag -7%, KAT2A inh 2%, GLP1R inv ag inconclusive, HEK293 tox -12% and PTHR1 agonist -35%.
O=C(NC1CCCCC1)N1CCNCC1 was read as RGS4 inhibitor -28%, GLP1R ag -6%, KAT2A inh -1%, GLP1R inv ag 18%, HEK293 tox 10% and PTHR1 agonist -10%.
Cc1ccc(NC(=O)CN2CC(C)SC2=NC2CCCCC2)cc1 (stereo not given) was read as RGS4 inhibitor -3%, GLP1R ag 8%, KAT2A inh -20%, GLP1R inv ag 11µM*, HEK293 tox inconclusive and PTHR1 agonist inconclusive.
`Cc1ccc(C)c(-n2ccnc2SCC(=O)Nc2cccc(S(=O)(=O)NC3=NCCC3)c2)c1` gave RGS4 inhibitor 6%, GLP1R ag -3%, KAT2A inh -7%, GLP1R inv ag -2%, HEK293 tox 1% and PTHR1 agonist -14%.
For O=C(c1ccc2c(c1)OCO2)N1CCN(S(=O)(=O)c2ccc(Cl)cc2)CC1 the results were RGS4 inhibitor -1%, GLP1R ag 2%, KAT2A inh -7%, GLP1R inv ag -21%, HEK293 tox 17% and PTHR1 agonist -40%.
`COc1ccc(N(C(=O)c2ccccc2C)S(=O)(=O)c2cccs2)cc1` gave RGS4 inhibitor -6%, GLP1R ag 7%, KAT2A inh -10%, GLP1R inv ag inconclusive, HEK293 tox -41% and PTHR1 agonist 0%.
`NC(=S)N=Nc1c(O)n(Cc2ccc(Br)cc2)c2ccccc12` gave RGS4 inhibitor -29%, GLP1R ag 9%, KAT2A inh 0%, GLP1R inv ag 2.5µM*, HEK293 tox 2.5µM* and PTHR1 agonist inactive.

Bioassay records: PubChem, National Center for Advancing Translational Sciences (NCATS)
